The values below come from PubChem BioAssay (Tox21).

Values joined by “and” are separate entries in the source; they are usually repeats but may differ in a detail not shown here. Equal values may be shown once. Some compounds were tested as several samples or in several runs, with calls that do not always agree. Active and inactive are the calls of the source. Unless noted, the call rests on the fitted dose curve; in most records, active means well fitted curve in the direction sought with a large enough effect in the repeat runs; inconclusive means weak or mixed curves; inactive means no such curve, though single readings can be large; an effect the other way counts as inactive or inconclusive.

Assay [1] can be described thus: qHTS assay to identify small molecule antagonists of the thyroid receptor (TR) signaling pathway (AID 743065). Further: nearly all actives have a fitted effect of over 55% in size. Further: potency means the concentration at half of the fitted maximal effect. The method, boiled down:
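GH3.TRE-Luc rat pituitary cells carrying two TR response elements driving luciferase were plated for 4 h, given compound plus 1 nM T3 (final), and incubated 23.5 h at 37 C. ONE-Glo luminescence measured reporter inhibition; CellTiter-Fluor fluorescence tracked cytotoxicity.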

In assay [2] the test system is thyroid hormone receptor (rat, GH3 cells). As to the kind of experiment: qHTS assay to identify small molecule agonists of the thyroid receptor (TR) signaling pathway (AID 743066; calls by dose curve).
Assay [3] addresses Estrogen receptor (Homo sapiens) (UniProt P03372). As to the kind of experiment: qHTS assay to identify small molecule antagonists of the estrogen receptor alpha (ER-alpha) signaling pathway (AID 743069; active means well fitted curve in the direction sought with a large enough effect in the signal ratio in the repeat runs, not every such curve was filed as active; inconclusive means weak or mixed curves, or effect the other way; inactive means no such curve, though single readings can be large or run the other way; the % refers to the signal ratio; further: potency means the concentration at half of the fitted maximal effect). The method, boiled down: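 Estradiol-stimulated ER-alpha-UAS-bla HEK293 cells, 18 hr compound exposure at 37C. LiveBLAzer B/G substrate, 2 hr RT, fluorescence read.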
Background: qHTS replaces the single test concentration by a dilution series.

Assay [4] in a line: qHTS assay to identify small molecule antagonists of the estrogen receptor alpha (ER-alpha) signaling pathway - cell viability counter screen (AID 743074; calls by dose curve;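 further: HEK293 cells carrying ER-alpha-UAS-bla reporter stimulated with 17beta-estradiol; nearly all actives have a fitted effect of over 45% in size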).
Assay [5] has as its target Estrogen receptor (Homo sapiens) (UniProt P03372). Nature of the assay: qHTS assay to identify small molecule agonists of the estrogen receptor alpha (ER-alpha) signaling pathway (AID 743075; calls by dose curve;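 further: HEK293 GripTite cells with ER-alpha and UAS-driven beta-lactamase reporter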).
Assay [6] has the same target. Nature of the assay: qHTS assay to identify small molecule agonists of the estrogen receptor alpha (ER-alpha) signaling pathway using the BG1 cell line (AID 743079). Further: nearly all actives have a fitted effect of over 20% in size. Further: potency means the concentration at half of the fitted maximal effect.
The nature of assay [7]: qHTS assay to identify small molecule antagonists of the estrogen receptor alpha (ER-alpha) signaling pathway using the BG1 cell line (AID 743080; calls by dose curve;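 further: BG1 cells stimulated with 17beta-estradiol alongside compound; series mostly up to about 70 µM; nearly all actives have a fitted effect of over 25% in size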). The method, boiled down: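 Quantitative HTS on the Tox21 10K library: BG1 cells with endogenous ER-alpha and ERE-luciferase reporter, 17beta-estradiol stimulation, 21.5 h compound exposure, luminescence endpoint with parallel fluorescence cytotoxicity counter-read.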

The nature of assay [8]: qHTS assay to identify small molecule antagonists of the estrogen receptor alpha (ER-alpha) signaling pathway using the BG1 cell line - cell viability counter screen (AID 743081).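 Further: compound given together with 17beta-estradiol as the ER stimulus; nearly all actives have a fitted effect of over 45% in size.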 Further: potency means the concentration at half of the fitted maximal effect.
In a further assay the target is Aromatase (Homo sapiens) (UniProt P11511). As to the kind of experiment: qHTS assay to identify aromatase inhibitors (AID 743083). Further: series mostly up to about 70 µM; nearly all actives have a fitted effect of over 55% in size.
Sequence of Aromatase (Homo sapiens) (P11511 whole entry, looked up): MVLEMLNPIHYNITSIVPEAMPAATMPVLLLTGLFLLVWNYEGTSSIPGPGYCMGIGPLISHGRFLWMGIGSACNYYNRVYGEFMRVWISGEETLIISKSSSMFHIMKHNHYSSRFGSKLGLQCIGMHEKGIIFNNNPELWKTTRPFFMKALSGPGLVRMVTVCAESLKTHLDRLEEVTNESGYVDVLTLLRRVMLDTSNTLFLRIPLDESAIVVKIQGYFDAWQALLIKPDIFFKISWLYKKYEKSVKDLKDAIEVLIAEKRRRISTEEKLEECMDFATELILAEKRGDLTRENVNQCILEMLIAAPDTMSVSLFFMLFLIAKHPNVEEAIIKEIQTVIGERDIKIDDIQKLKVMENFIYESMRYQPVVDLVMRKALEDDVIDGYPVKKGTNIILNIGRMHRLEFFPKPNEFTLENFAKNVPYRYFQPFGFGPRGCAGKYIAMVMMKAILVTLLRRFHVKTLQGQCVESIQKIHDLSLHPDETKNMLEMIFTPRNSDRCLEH
Assay [9] is described as follows: qHTS assay to identify aromatase inhibitors - cell viability counter screen (AID 743084).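 Further: cells stimulated with testosterone during compound exposure; nearly all actives have a fitted effect of over 55% in size.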
Assay [10] can be described thus: qHTS assay to identify small molecule that activate the aryl hydrocarbon receptor (AhR) signaling pathway - cell viability counter screen (AID 743086). Further: nearly all actives have a fitted effect of over 45% in size. Further: potency means the concentration at half of the fitted maximal effect. The method, boiled down: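 HepG2-AhR-luc (HG2L7.5c1) cells, 4000/well, were preincubated 5 h at 37C, exposed to compound in qHTS format for 24 hr at 37C, then given CellTiter-Fluor for 30 min; viability was read as fluorescence in the reporter wells.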

Assay [11] is described as follows: qHTS assay to identify small molecule antagonists of the peroxisome proliferator-activated receptor gamma (PPARg) signaling pathway - cell viability counter screen (AID 743194). Further: nearly all actives have a fitted effect of over 55% in size. The gist of the method:
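PPARg-UAS-bla HEK293H cells were plated, rested 5 h at 37 C, then treated with compounds plus rosiglitazone (50 nM final) for 17 h at 37 C; viability was then read by CellTiter-Glo luminescence after 30 min at room temperature.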

Assay [12] can be described thus: qHTS assay for small molecule agonists of the antioxidant response element (ARE) signaling pathway (AID 743202; active means well fitted activation curve with a large enough effect in the signal ratio in the repeat runs, not every such curve was filed as active; inconclusive means weak or mixed curves, or effect the other way; inactive means no such curve, though single readings can be large or run the other way; the % refers to the signal ratio; further: potency means the concentration at half of the fitted maximal effect). The gist of the method: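 Compounds delivered in DMSO to ARE-bla HepG2 cells (2,000 cells/well, pre-incubated 5 h) and left 16 h at 37 C. LiveBLAzer B/G FRET substrate then added for 2 h at RT before fluorescence reading.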
Assay [13] in a line: qHTS assay for small molecule activators of the heat shock response signaling pathway - cell viability counter screen (AID 743209). Further: nearly all actives have a fitted effect of over 50% in size. The method, boiled down: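 Luminescence from CellTiter-Glo, added after the beta-lactamase FRET read, gave the viability signal. Cells were HSE-bla HeLa treated with DMSO-dissolved compounds for 5 h at 37 C following overnight plating.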
Assay [14] in a line: qHTS assay for small molecule activators of the heat shock response signaling pathway (AID 743210; active means well fitted activation curve with a large enough effect in the signal ratio in the repeat runs, with a control signal flat, not every such curve was filed as active; inconclusive means weak or mixed curves; the % refers to the signal ratio;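 further: HeLa cells with beta-lactamase reporter driven by heat shock elements; series mostly up to about 63 µM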). The method, boiled down:
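Reporter gene assay: HeLa cells stably bearing an HSE-bla construct, compound treatment 5 h at 37 C, LiveBLAzer substrate 2.5 h at RT, fluorescence intensity.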

Assay [15] is described as follows: qHTS assay to identify small molecule agonists of the peroxisome proliferator-activated receptor delta (PPARd) signaling pathway - cell viability counter screen (AID 743211). Further: nearly all actives have a fitted effect of over 55% in size. Further: potency means the concentration at half of the fitted maximal effect. The gist of the method:
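Viability of GeneBLAzer PPARd UAS-bla HEK293H cells was assessed after 17 h compound incubation at 37C, using CellTiter-Glo reagent added after the reporter read and luminescence recorded 30 min later.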

The target in assay [16] is Aryl hydrocarbon receptor (Homo sapiens) (UniProt P35869). Nature of the assay: qHTS assay to identify small molecule that activate the aryl hydrocarbon receptor (AhR) signaling pathway (AID 743085).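 Further: HG2L7.5c1 human HepG2 liver cells with stably integrated DRE-driven firefly reporter; series mostly up to about 70 µM; nearly all actives have a fitted effect of over 15% in size.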 The method, boiled down:
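Steps: seed HepG2-AhR-luc cells; allow 5 h at 37C; pin-transfer test compound or vehicle; incubate 24 h at 37C; add viability dye (30 min, 37C) and read fluorescence; add luciferase substrate (30 min, RT) and read luminescence.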

The target of assay [17] is Peroxisome proliferator-activated receptor gamma (Homo sapiens) (UniProt P37231). As to the kind of experiment: qHTS assay to identify small molecule agonists of the peroxisome proliferator-activated receptor gamma (PPARg) signaling pathway (AID 743094; active means well fitted activation curve with a large enough effect in the signal ratio in the repeat runs, not every such curve was filed as active; inconclusive means weak or mixed curves, or effect the other way; inactive means no such curve, though single readings can be large or run the other way; the % refers to the signal ratio). The gist of the method:
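Beta-lactamase FRET fluorescence was the read-out after a 1 h room-temperature substrate step, following 17 h compound treatment at 37C of HEK293H cells expressing a UAS-driven bla reporter responsive to PPARg.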

Assay [18] has the same target. Nature of the assay: qHTS assay to identify small molecule antagonists of the peroxisome proliferator-activated receptor gamma (PPARg) signaling pathway (AID 743191; calls by dose curve; further: series mostly up to about 63 µM; nearly all actives have a fitted effect of over 30% in size). The gist of the method: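 GeneBLAzer PPARg UAS-bla HEK293H cells carrying a UAS-driven beta-lactamase reporter were plated at 3000 cells/well, preincubated 5 h at 37C, then given compound for 17 h at 37C; LiveBLAzer B/G FRET substrate was read after 1 h at room temperature.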

A short description of assay [19]: qHTS assay for small molecule agonists of the antioxidant response element (ARE) signaling pathway - cell viability counter screen (AID 743203; calls by dose curve; further: nearly all actives have a fitted effect of over 55% in size). The method, boiled down: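 HepG2 cells carrying ARE-driven beta-lactamase; 2,000 cells/well; 5 hrs plating; compound pinned from DMSO; 16 hrs 37C/5% CO2; CellTiter-Glo added; 30 min RT; luminescence.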

Sequence of Aryl hydrocarbon receptor (Homo sapiens) (P35869 whole entry, looked up): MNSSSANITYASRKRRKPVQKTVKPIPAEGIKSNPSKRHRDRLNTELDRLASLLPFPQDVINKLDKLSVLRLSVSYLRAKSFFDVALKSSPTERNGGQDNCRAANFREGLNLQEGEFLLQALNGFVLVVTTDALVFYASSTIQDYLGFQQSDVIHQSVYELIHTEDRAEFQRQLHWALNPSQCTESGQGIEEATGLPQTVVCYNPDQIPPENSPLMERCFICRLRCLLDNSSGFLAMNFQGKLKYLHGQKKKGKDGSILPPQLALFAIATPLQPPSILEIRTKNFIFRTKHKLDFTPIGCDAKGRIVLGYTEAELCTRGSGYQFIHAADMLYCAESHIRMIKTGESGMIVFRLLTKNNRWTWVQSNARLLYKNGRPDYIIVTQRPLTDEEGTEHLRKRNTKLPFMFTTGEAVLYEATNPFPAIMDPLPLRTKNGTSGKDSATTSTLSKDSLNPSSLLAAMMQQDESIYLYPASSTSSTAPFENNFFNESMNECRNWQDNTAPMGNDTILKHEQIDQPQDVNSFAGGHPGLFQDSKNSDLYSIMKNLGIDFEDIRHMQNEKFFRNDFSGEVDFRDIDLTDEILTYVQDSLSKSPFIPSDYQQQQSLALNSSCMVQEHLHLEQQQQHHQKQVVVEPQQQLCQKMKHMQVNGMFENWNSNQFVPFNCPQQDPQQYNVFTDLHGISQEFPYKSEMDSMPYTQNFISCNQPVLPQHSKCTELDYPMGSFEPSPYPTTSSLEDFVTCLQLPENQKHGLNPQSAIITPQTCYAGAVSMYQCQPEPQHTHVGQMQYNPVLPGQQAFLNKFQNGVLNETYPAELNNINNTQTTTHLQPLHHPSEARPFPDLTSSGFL
Sequence of Estrogen receptor (Homo sapiens) (P03372 whole entry, looked up): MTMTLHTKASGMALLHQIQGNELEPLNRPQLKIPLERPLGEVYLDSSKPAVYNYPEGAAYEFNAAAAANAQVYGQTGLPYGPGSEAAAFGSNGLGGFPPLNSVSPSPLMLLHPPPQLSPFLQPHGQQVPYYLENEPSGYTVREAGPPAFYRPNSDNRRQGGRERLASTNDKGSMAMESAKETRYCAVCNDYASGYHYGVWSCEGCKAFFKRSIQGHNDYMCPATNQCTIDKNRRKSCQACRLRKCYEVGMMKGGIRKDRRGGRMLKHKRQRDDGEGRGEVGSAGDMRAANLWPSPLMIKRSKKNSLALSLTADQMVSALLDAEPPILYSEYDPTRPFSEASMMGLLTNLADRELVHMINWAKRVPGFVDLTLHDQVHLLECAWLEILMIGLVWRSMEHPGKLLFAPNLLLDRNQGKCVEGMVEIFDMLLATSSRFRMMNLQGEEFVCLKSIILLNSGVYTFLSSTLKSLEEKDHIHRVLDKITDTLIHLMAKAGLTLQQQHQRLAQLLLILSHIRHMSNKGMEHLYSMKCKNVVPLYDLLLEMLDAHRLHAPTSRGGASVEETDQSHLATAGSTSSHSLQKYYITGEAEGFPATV
Sequence of Peroxisome proliferator-activated receptor gamma (Homo sapiens) (P37231 whole entry, looked up): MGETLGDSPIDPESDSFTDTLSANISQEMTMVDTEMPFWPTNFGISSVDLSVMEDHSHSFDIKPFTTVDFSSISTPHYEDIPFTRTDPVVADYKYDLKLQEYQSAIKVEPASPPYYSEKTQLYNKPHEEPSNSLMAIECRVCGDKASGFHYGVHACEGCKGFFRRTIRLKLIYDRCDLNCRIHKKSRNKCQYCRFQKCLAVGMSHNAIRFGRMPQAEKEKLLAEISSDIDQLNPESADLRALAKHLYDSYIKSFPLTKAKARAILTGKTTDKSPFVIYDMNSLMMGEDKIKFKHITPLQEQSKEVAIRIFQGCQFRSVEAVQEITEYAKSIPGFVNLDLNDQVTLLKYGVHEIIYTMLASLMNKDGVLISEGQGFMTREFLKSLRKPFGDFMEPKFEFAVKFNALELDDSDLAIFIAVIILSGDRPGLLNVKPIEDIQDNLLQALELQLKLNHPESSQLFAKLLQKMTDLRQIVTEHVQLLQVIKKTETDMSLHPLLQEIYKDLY

`O=[Se](O)O`: the Potency result in assay [1], in [2], in assay [4], in assay [5], in [6] and in assay [7] was “inactive” in each case. For the same compound, the Potency result (with Aromatase (Homo sapiens); in assay [9]; in assay [11]; in assay [12]; in [13]; in [15]) was “inactive” each time. For the same compound, the Potency is 43.7 µM [inconclusive] (active) and inactive in assay [3]; 6.87 µM (active) and inactive in [8]; 27.3 µM (active) and inactive in [10]. The outcome in assay [14] was inactive.
In the case of `COC(=O)C(C)Oc1ccc(Oc2ncc(C(F)(F)F)cc2Cl)cc1` (stereo not drawn), the Potency result in assay [1], in [2], in assay [4], in assay [5], in assay [7] and in assay [8] was “inactive” each time. Further, the Potency entry (in the assay with Aromatase (Homo sapiens); in assay [9]; in assay [16]; in assay [10]; in assay [18]; in [11]) was “inactive” throughout. The Potency entry in assay [19], in [13] and in [15] was “inactive” each time. Also, the compound was called inactive in assay [17] and in [14].
For the compound `CC1(C)OC(=O)NC1=O`, the Potency result (in assay [1]; in assay [2]; in [4]; in assay [8]; in the assay with Aromatase (Homo sapiens); in assay [9]) was “inactive” each time. In addition, the Potency result in [16], in assay [10], in assay [18], in assay [11], in [12] and in [19] was “inactive” throughout. The Potency result in [13] and in [15] was “inactive” throughout. Also, the outcome in [17] and in assay [14] was inactive.
On to `CC(=O)O[C@]1(C(C)=O)CC[C@H]2[C@@H]3C=C(Cl)C4=CC(=O)CC[C@]4(C)[C@H]3CC[C@@]21C`, for which the Potency was 26.6 µM (active) and 54.4 µM (active) in assay [1]; 48.9 µM (active) and inactive in assay [15]. For the same compound, the Potency result (in assay [2]; in assay [4]; in assay [5]; in [8]; with Aromatase (Homo sapiens); in [9]) was “inactive” throughout. Besides, the Potency entry in [16], in [10] and in assay [13] was “inactive” each time. For the same compound, the compound was classed as inactive in assay [14].
With `C[C@]12C=CC(=O)C=C1CC[C@H]1[C@@H]3C[C@@H](O)[C@](O)(C(=O)CO)[C@@]3(C)C[C@H](O)[C@@]12F`, the Potency entry (in assay [1]; in assay [2]; in assay [4]; in [5]; in assay [8]; in the assay with Aromatase (Homo sapiens)) was “inactive” throughout. In addition, the Potency entry in assay [9], in [16], in [10], in assay [18], in assay [11] and in assay [12] was “inactive” throughout. The Potency result in assay [13] was “inactive”. Further, the Potency in [6] is 4.73 µM (active) and 48.6 µM (active). The compound was classed as inactive in assay [17] and in assay [14].
In the case of `C=C1C[C@H]2[C@@H]3C=C(C)C4=CC(=O)CC[C@]4(C)[C@H]3CC[C@]2(C)[C@@]1(OC(C)=O)C(C)=O`, the Potency was 23.7 µM (active) and 15.7 µM (active) in assay [1]; 17.6 µM (active) and 29.8 µM (active) in assay [12]. Further, the Potency entry in assay [2], in assay [3], in assay [4], in assay [6], in assay [7] and in assay [8] was “inactive” throughout. Also, the Potency entry (with Aromatase (Homo sapiens); in assay [9]; in assay [16]; in [10]; in assay [18]; in assay [11]) was “inactive” throughout. Further, the Potency entry in assay [19], in assay [13] and in assay [15] was “inactive” each time. For the same compound, the compound was called inactive in assay [17] and in [14].
`Cc1ccc(C(C)(C)C)c(O)c1`: the Potency in assay [1] is 54.5 µM (active). Also, the Potency entry in assay [2], in assay [3], in [4], in [5], in assay [6] and in assay [7] was “inactive” in each case. In addition, the Potency result in assay [8], in assay [16], in [10], in assay [18], in [11] and in [12] was “inactive” each time. Also, the Potency entry in [13] and in assay [15] was “inactive” throughout. Also, the call in assay [17] and in [14] was inactive.
